Values joined by “and” are separate entries in the source; they are usually repeats but may differ in a detail not shown here. Equal entries are not always repeated. This is part of a sample that, as a whole, favours compounds with a hit. Of some 83,000 tested, about 20% had one in any assay.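 48-hour exposure, single concentration, 96-well plates; percent growth endpoint where 0 means no net growth. Active: below 10.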 Values without a mark were called inactive. Active and inactive are the calls of the source.
Each compound was assayed on UACC-257 melanoma (assay: NCI-60 one-dose screen, 48 h (100 = growth as untreated, 0 = no growth, -100 = all killed)). Details: 10 µM unless noted.
S=c1nn[nH]n1C1CCCCC1 showed a growth of 97.8%.
With CCCC(=O)Oc1ccc(CC)cc1 the growth was 94.2%.
For CC(CN(C)C)CN1c2ccccc2Sc2ccccc21 (stereo unspecified), the growth was 65.1% and 110% and 92.1%.
Work on O=S(=O)(O)c1ccc2cc(O)ccc2c1 yielded a growth of 105%.
For C(#CCN1CCOCC1)CCCN1CCOCC1, the growth was 97.5% and 101%.
COc1cc(Cl)ccc1C was tested, and the growth was 85%.
With Clc1ccc(/C=C/c2ccc3ccccc3n2)cc1 the growth was 44.2% and 134% and 104%.
CCC(C)(O)CCC(C)(O)CC (stereo unspecified) was tested, and the growth was 106%.
In the case of CC1(C)CC(=O)NC1=O, the growth is reported as 101%.
Cc1ccc(NC(=S)N/C=C(\c2ccccc2)S(=O)Cc2ccccc2)c(C)c1 (stereo unspecified) gave a growth of 98.9%.
COC(=O)c1ccccc1Cl was tested, and the growth was 102%.
In the case of N#Cc1c(N)nc2c(c(-c3ccc(Cl)cc3)nn2-c2ccccc2)c1C#N, the growth is reported as 91.8% [100 µM].
Cn1c(-c2ccccc2)cc(=O)cc1-c1ccccc1 gave a growth of 95.1%.
For CC(C)(C)C1CCC(=NO)CC1 (stereo unspecified), the growth was 76.4%.
Work on CC1=CC(=O)c2cccc(NC3=NCCO3)c21 yielded a growth of 94.2%.
CCOC(C)=N showed a growth of 104%.
O=C(N=C1C(=O)C2(CCCCC2)C2(N=C(c3ccccc3)OC2=O)C12CCCCC2)c1ccccc1 (stereo unspecified) was tested, and the growth was 67.7%.
Cc1ccc2cccc([N+](=O)[O-])c2n1 was tested, and the growth was 102% and 107%.
CCOc1ccc(/C=C\C(=O)O)cc1 was tested, and the growth was 109%.
For O=C(Nc1ccccc1)OCC(CN1CCCCC1)OC(=O)Nc1ccccc1 (stereo unspecified), the growth was 93.7% and 93.2%.
CSc1nc(N)c(N)c(N)n1 gave a growth of 96.9%.
Work on O=C(O)c1cc(=O)[nH]c(=O)[nH]1 yielded a growth of 103%.
C/C=C/C(=O)OCCCCCCCCCCCC gave a growth of 94.4%.
With CCOC(=O)C1=CC(=O)CC(C)(C)O1 the growth was 106% and 95.7%.
In the case of CCN(CC)CCO/N=C1\CC(c2ccc(OC)c(OC)c2)Oc2ccccc21 (stereo unspecified), the growth is reported as 101%.
In the case of NC1=NC(c2ccccc2)N=C(Nc2ccccc2)N1 (stereo unspecified), the growth is reported as 91.9% and 108%.
Cc1cnc(N)s1 was tested, and the growth was 84.4%.
Compound CC1=CC(=O)C=CC1=Nc1ccc(N(C)C)cc1 has a growth of 82%.
C#CCOC(=O)C(N)CS (stereo unspecified) gave a growth of 107%.
With O=C(O)c1ccc2c3ccc(C(=O)O)c4c(C(=O)O)ccc(c5ccc(C(=O)O)c1c25)c43 the growth was -14.6% (active).
With COc1ccc2nccc(Cl)c2c1 the growth was 91.9%.
With COC(=O)c1nc(N)nc(C(=O)OC)c1C(=O)c1cccc2ccccc12 the growth was 118%.
For C/C(CC(C)C)=N/NC(N)=S, the growth was 74.4%.
With Cc1c(Cl)c(C)c(Cc2c(C)c(Cl)c(C)c(Cl)c2O)c(O)c1Cl the growth was -0.631% (active).
CCCC(=O)Oc1ccc2ccccc2c1 showed a growth of 90.8%.
With CCOC(=N)c1ccc(C(=N)OCC)cc1 the growth was 102%.
COc1ccc(/C=C/C(=O)O)cc1OC was tested, and the growth was 104% and 102%.
Work on CCCC(=O)OCC(COC(=O)CCC)OC(=O)CCC yielded a growth of 95.5%.

These compounds were tested on M14 melanoma in the same assay as above. Details: 10 µM unless noted.
S=c1nn[nH]n1C1CCCCC1 showed a growth of 100%.
Compound CCCC(=O)Oc1ccc(CC)cc1 has a growth of 99%.
CC(CN(C)C)CN1c2ccccc2Sc2ccccc21 (stereo unspecified) was tested, and the growth was 47.9% and 81.3% and 75.8%.
With O=S(=O)(O)c1ccc2cc(O)ccc2c1 the growth was 103%.
With C(#CCN1CCOCC1)CCCN1CCOCC1 the growth was 105% and 98%.
For COc1cc(Cl)ccc1C, the growth was 95.8%.
In the case of Clc1ccc(/C=C/c2ccc3ccccc3n2)cc1, the growth is reported as 81% and 75.3%.
CCC(C)(O)CCC(C)(O)CC (stereo unspecified) gave a growth of 103%.
CC1(C)CC(=O)NC1=O was tested, and the growth was 95%.
Cc1ccc(NC(=S)N/C=C(\c2ccccc2)S(=O)Cc2ccccc2)c(C)c1 (stereo unspecified) was tested, and the growth was 97.3%.
For COC(=O)c1ccccc1Cl, the growth was 102%.
For N#Cc1c(N)nc2c(c(-c3ccc(Cl)cc3)nn2-c2ccccc2)c1C#N, the growth was 106% [100 µM].
For Cn1c(-c2ccccc2)cc(=O)cc1-c1ccccc1, the growth was 97.7%.
CC(C)(C)C1CCC(=NO)CC1 (stereo unspecified) gave a growth of 100%.
CC1=CC(=O)c2cccc(NC3=NCCO3)c21 gave a growth of 97.1%.
CCOC(C)=N showed a growth of 97.5%.
Compound O=C(N=C1C(=O)C2(CCCCC2)C2(N=C(c3ccccc3)OC2=O)C12CCCCC2)c1ccccc1 (stereo unspecified) has a growth of 78%.
With Cc1ccc2cccc([N+](=O)[O-])c2n1 the growth was 121% and 97.9%.
In the case of CCOc1ccc(/C=C\C(=O)O)cc1, the growth is reported as 110%.
For O=C(Nc1ccccc1)OCC(CN1CCCCC1)OC(=O)Nc1ccccc1 (stereo unspecified), the growth was 86.6% and 108%.
CSc1nc(N)c(N)c(N)n1 was tested, and the growth was 102%.
In the case of O=C(O)c1cc(=O)[nH]c(=O)[nH]1, the growth is reported as 102% and 111%.
For C/C=C/C(=O)OCCCCCCCCCCCC, the growth was 98.7%.
For CCOC(=O)C1=CC(=O)CC(C)(C)O1, the growth was 99.6% and 112%.
CCN(CC)CCO/N=C1\CC(c2ccc(OC)c(OC)c2)Oc2ccccc21 (stereo unspecified) was tested, and the growth was 99.9%.
For NC1=NC(c2ccccc2)N=C(Nc2ccccc2)N1 (stereo unspecified), the growth was 81.9% and 75.9%.
Cc1cnc(N)s1 showed a growth of 91.9%.
In the case of CC1=CC(=O)C=CC1=Nc1ccc(N(C)C)cc1, the growth is reported as 93.5% and 41.1%.
C#CCOC(=O)C(N)CS (stereo unspecified) was tested, and the growth was 97.1%.
In the case of O=C(O)c1ccc2c3ccc(C(=O)O)c4c(C(=O)O)ccc(c5ccc(C(=O)O)c1c25)c43, the growth is reported as 107%.
Work on COc1ccc2nccc(Cl)c2c1 yielded a growth of 107%.
Work on COC(=O)c1nc(N)nc(C(=O)OC)c1C(=O)c1cccc2ccccc12 yielded a growth of 108%.
Work on C/C(CC(C)C)=N/NC(N)=S yielded a growth of 84.4%.
With Cc1c(Cl)c(C)c(Cc2c(C)c(Cl)c(C)c(Cl)c2O)c(O)c1Cl the growth was 22.6%.
CCCC(=O)Oc1ccc2ccccc2c1 was tested, and the growth was 97.5%.
CCOC(=N)c1ccc(C(=N)OCC)cc1 showed a growth of 104%.
COc1ccc(/C=C/C(=O)O)cc1OC was tested, and the growth was 101% and 106%.
CCCC(=O)OCC(COC(=O)CCC)OC(=O)CCC gave a growth of 102%.

Source: PubChem BioAssay (NCI)
